Laboratory results reported in PubChem BioAssay AID2284353 (EPA ToxCast).
Results filed as inconclusive are left out. Activity calls are given as the source filed them. How the source made its calls: active means hit-call score of the fitted dose curve at least 0.9, where 1 is the maximum; inconclusive means response in the unintended direction; inactive means score below 0.9.

System: Japanese medaka Peroxisome Proliferator-activated Receptor gamma (PPARg), gene 100304459
Test: ATG_jmPPARg_EcoTox2: Attagene TRANS-FACTORIAL EcoTox-2 HepG2 Assay for Japanese medaka Peroxisome Proliferator-activated Receptor gamma (PPARg)
Procedure: ATG_EcoTox2 is a cell-based, multiplexed assay created by modifying the existing Attagene TRANS-FACTORIAL system to include a panel of nuclear receptors from some or all the following species: human (Homo sapiens), african clawed frog (Xenopus laevis), rainbow trout (Oncorhynchus mykiss), japanese medaka (Oryzias latipes), and zebrafish (Danio rerio). The ECOTOX2-FACTORIAL format uses HepG2, a human liver cell line, with measurements taken at 24 hours after chemical dosing in a 24-well plate. ATG_jmPPARg_EcoTox2 is one of 29 assay components calculated in the ATG_EcoTox2 assay. It is designed to make measurements of mRNA induction, a form of inducible reporter, as detected with fluorescence intensity signals by Reverse transcription polymerase chain reaction (RT-PCR) and Capillary electrophoresis technology.The assay endpoint ATG_jmPPARg_EcoTox2 was analyzed in the positive analysis fitting direction relative to DMSO as the negative control and baseline of activity. Using a type of inducible reporter, measures of mRNA for gain-of-signal activity can be used to understand the reporter gene at the transcription factor-level as they relate to the gene PPARg. Furthermore, this assay endpoint can be referred to as a primary readout, because this assay has produced multiple assay endpoints where this one serves a reporter gene function. To generalize the intended target to other relatable targets, this assay endpoint is annotated to the nuclear receptor intended target family, where the subfamily is non-steroidal.
Human liver HepG2 cells are transiently transfected with multiple reporter transcription units (MRTUs) in 6-well plates using FuGene 6 reagent (Roche; 3 ml FuGene/1 mg DNA). The MRTU constructs are regulated by a cis-regulating element (promoter). Each RTU expresses a GAL4-UAS that regulates the transcription of a nearby target reporter gene sequence. A major difference between the CIS and TRANS system is that in CIS activities of endogenous TFs are measured, whereas the TRANS assay evaluates changes in activities of exogenous, chimeric NR-Gal4 proteins. […] At the end of 24 hour incubation, total RNA was isolated using TriZol reagent (Invitrogen). The isolated RNA is then reverse-transcribed using oligo(dT) primer and Mo-MLV reverse transcriptase (Invitrogen) with DNAse I (Ambion) treatment for 30 min. The one-tenth of the produced cDNA was amplified by PCR using Taq DNA polymerase (Invitrogen) and two reporter sequence-specific primers. The PCR products were fluorescently labeled by primer extension with 6-arboxyfluorescein (6-FAM) 5'-labeled reporter sequence-specific primer (2 min at 95 C, 20 s at 68 C and 10 min at 72 C) and these products were digested with 5U of HpaI (New England Biolabs) for 2h at 37 C. The fragments were purified using Qiaquick PCR columns (Qiagen), analyzed on an ABI 3130xL genetic analyzer (Applied Biosystems) with peak positions identified by using a set of X-rhodamine (ROX)-labeled MapMarker1000 molecular weight standards (BioVentures). The raw capillary electrophoresis data was processed using Attagraph software (Attagene).

Structure (SMILES)	AC50
O=P(Oc1ccccc1)(Oc1ccccc1)Oc1ccccc1	30.6 µM (active)
O=S(=O)(O)C(F)(F)C(F)(F)C(F)(F)C(F)(F)C(F)(F)C(F)(F)F	76.1 µM (active)
O=C(O)C(F)(F)C(F)(F)C(F)(F)C(F)(F)C(F)(F)C(F)(F)C(F)(F)F	75 µM (active)
CCCCOCN(C(=O)CCl)c1c(CC)cccc1CC	4.6 µM (active)
[Cl][Sn]([c]1ccccc1)([c]1ccccc1)[c]1ccccc1	0.382 µM (active)
